Reference: PubChem BioAssay (Tox21)
Records with an inconclusive call do not appear. Active and inactive are the calls of the source. Unless noted, calls come from the whole dose curve; as a rule, active = well fitted curve in the direction sought with a large enough effect in the repeat runs; inconclusive = weak or mixed curves; inactive = no such curve, though single readings can be large; an effect the other way counts as inactive or inconclusive.

Tests used:
[1] = qHTS assay for identifying genotoxic compounds that show differential cytotoxicity against isogenic chicken DT40 cell lines with known DNA damage response pathways - wild type cell line (AID 743012); note: nearly all actives have a fitted effect of over 60% in size; note: potency is the fitted concentration of half-maximal effect
Procedure, shortened: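 Cells (DT40 wild type, 300/well) are treated with DMSO-dissolved compounds after a ~0.5 h pre-incubation and kept 40 h at 37 C/5% CO2. Viability is then measured by CellTiter-Glo luminescence following 30 min at room temperature.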

[2] = qHTS assay for identifying genotoxic compounds that show differential cytotoxicity against isogenic chicken DT40 cell lines with known DNA damage response pathways - Rev3 mutant cell line (AID 743014); note: nearly all actives have a fitted effect of over 55% in size; note: potency is the fitted concentration of half-maximal effect
[3] = qHTS assay for identifying genotoxic compounds that show differential cytotoxicity against isogenic chicken DT40 cell lines with known DNA damage response pathways - Rad54/Ku70 mutant cell line (AID 743015); note: nearly all actives have a fitted effect of over 60% in size; note: potency is the fitted concentration of half-maximal effect
[4] = qHTS assay to identify small molecule antagonists of the androgen receptor (AR) signaling pathway - cell viability counter screen (AID 743033; note: nearly all actives have a fitted effect of over 45% in size)
[5] = qHTS assay to identify small molecule antagonists of the androgen receptor (AR) signaling pathway using the MDA cell line - cell viability counter screen (AID 743041; note: nearly all actives have a fitted effect of over 45% in size; note: potency is the fitted concentration of half-maximal effect)
Procedure, shortened: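 MDA-kb2 AR-luc cells (MMTV-luciferase, AR/GR responsive) treated with compounds plus R1881 agonist for 16 h at 37C. CellTiter-Fluor added at 15.5 h; fluorescence read after 30 min in the same wells.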

[6] = qHTS assay to identify small molecule antagonists of the glucocorticoid receptor (GR) signaling pathway - cell viability counter screen (AID 720693); note: nearly all actives have a fitted effect of over 55% in size
[7] = biological target: Androgen receptor (Homo sapiens) (UniProt P10275); assay: qHTS assay to identify small molecule antagonists of the androgen receptor (AR) signaling pathway (AID 743035; active = well fitted inhibition curve with a large enough effect in the signal ratio in the repeat runs, not every such curve was filed as active; the % refers to the signal ratio; note: potency is the fitted concentration of half-maximal effect)
Procedure, shortened: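 Antagonism is scored as loss of R1881-driven beta-lactamase reporter expression in HEK293 cells carrying the reporter under a UAS element, after 16 h co-treatment at 37C and a 2 h room-temperature FRET substrate read.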

[8] = biological target: Androgen receptor (Homo sapiens) (UniProt P10275); assay: qHTS assay to identify small molecule agonists of the androgen receptor (AR) signaling pathway (AID 743036; active = well fitted activation curve with a large enough effect in the signal ratio in the repeat runs, with a control signal flat, not every such curve was filed as active; the % refers to the signal ratio)
Procedure, shortened: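 HEK293 cells stably carrying a UAS-driven beta-lactamase reporter (GeneBLAzer AR-UAS-bla-GripTite) were plated at 2,000 cells/well, rested 4 h at 37C, then exposed to compounds in DMSO for 16 h. LiveBLAzer B/G FRET substrate was added for 2 h at room temperature; fluorescence read.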

[9] = biological target: Androgen receptor (Homo sapiens) (UniProt P10275); assay: qHTS assay to identify small molecule agonists of the androgen receptor (AR) signaling pathway using the MDA cell line (AID 743040; note: nearly all actives have a fitted effect of over 20% in size; note: potency is the fitted concentration of half-maximal effect)
Procedure, shortened: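 MDA-kb2 breast carcinoma cells carrying MMTV-luciferase (responsive to AR and GR), plated 5 h then treated 16 h with compounds at 37C, 0% CO2. Read-out was ONE-Glo luminescence after 30 min at room temperature.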

[10] = biological target: Androgen receptor (Homo sapiens) (UniProt P10275); assay: qHTS assay to identify small molecule antagonists of the androgen receptor (AR) signaling pathway using the MDA cell line (AID 743042; note: nearly all actives have a fitted effect of over 55% in size)
Procedure, shortened: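 MDA-kb2 breast carcinoma cells carrying MMTV-luciferase (AR/GR responsive) were co-treated with compounds and the agonist R1881 for 16 h at 37C. Inhibition read as ONE-Glo luminescence; CellTiter-Fluor fluorescence measured in parallel for cytotoxicity.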

Measured: Potency

Chain of Androgen receptor (Homo sapiens) (P10275 whole entry, looked up): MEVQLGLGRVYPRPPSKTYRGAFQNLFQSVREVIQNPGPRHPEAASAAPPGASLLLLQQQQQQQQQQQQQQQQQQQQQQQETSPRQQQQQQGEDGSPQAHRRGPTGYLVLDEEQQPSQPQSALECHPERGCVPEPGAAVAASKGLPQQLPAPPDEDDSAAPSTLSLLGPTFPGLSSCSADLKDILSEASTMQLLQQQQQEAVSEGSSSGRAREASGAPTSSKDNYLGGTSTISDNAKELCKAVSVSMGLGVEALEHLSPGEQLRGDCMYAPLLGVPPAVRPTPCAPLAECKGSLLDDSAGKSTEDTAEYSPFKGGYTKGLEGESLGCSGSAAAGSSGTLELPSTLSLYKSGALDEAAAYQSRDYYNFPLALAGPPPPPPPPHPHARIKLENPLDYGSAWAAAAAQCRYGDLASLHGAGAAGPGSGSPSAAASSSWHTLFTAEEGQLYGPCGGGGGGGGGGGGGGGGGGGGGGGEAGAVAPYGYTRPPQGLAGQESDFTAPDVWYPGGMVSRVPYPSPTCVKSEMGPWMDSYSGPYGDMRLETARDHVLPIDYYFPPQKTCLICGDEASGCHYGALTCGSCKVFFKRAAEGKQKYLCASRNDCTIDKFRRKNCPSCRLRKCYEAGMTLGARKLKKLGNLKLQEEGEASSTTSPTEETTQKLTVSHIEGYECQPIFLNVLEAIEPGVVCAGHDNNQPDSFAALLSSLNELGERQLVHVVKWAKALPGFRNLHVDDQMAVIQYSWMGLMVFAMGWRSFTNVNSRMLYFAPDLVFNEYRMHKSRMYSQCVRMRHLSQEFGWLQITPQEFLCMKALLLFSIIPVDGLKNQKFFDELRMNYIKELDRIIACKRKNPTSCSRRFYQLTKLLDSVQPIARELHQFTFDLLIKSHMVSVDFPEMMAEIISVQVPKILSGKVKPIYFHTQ

CC12CCC(CC1=O)C2(C)C (stereo not drawn)
inactive: [1] | [2] | [3] | [4] | [5]

CC(C)(C)CC(C)(C)N
inactive: [1] | [2] | [3] | [4] | [5]

COC[C@H](c1ccc(C(F)(F)F)cc1)N1CCN(C2(C)CCN(C(=O)c3c(C)ncnc3C)CC2)C[C@H]1C
inactive: [6] | [3] | [4] | [5]

NC(=O)c1ncn([C@@H]2O[C@H](CO)[C@@H](O)[C@H]2O)c1N
inactive: [6] | [4] | [5]

NS(=O)(=O)c1cc(C2(O)NC(=O)c3ccccc32)ccc1Cl (stereo not drawn)
inactive: [1] | [2] | [3] | [4] | [5]

CC1=CCC2C(C1)C2(C)C (stereo not drawn)
not listed: [1] | [2] | [3]
inactive: all other assays above

CCC(C)(C)C1CCC(OC)CC1 (stereo not drawn)
inactive: [6] | [4] | [5]

CCN1CCCC(OC(=O)C(c2ccccc2)c2ccccc2)C1 (stereo not drawn)
inactive: [6] | [4] | [5]

O=C(O)/C=C/c1ccc(/C=C/C(=O)O)cc1
not listed: [6]
inactive: all other assays above

CC1CCN(CCCC(=O)c2ccc(F)cc2)CC1
inactive: [6] | [4]

C[N+](C)(C)CC[N+]1(C)Cc2c(Cl)c(Cl)c(Cl)c(Cl)c2C1
inactive: [6] | [3] | [4] | [5]

N[C@@H](CS)C(=O)O
inactive: [1] | [2] | [3] | [4] | [5]

CN(C)C(=O)C(CCN1CCC(O)(c2ccc(Cl)cc2)CC1)(c1ccccc1)c1ccccc1
inactive: [6]
active: [2] 10.6 µM | [5] 24.8 µM

CC(C)=CC(=O)O
inactive: [3] | [4] | [5]

O=[N+]([O-])c1ccc(Oc2ccc([N+](=O)[O-])cc2)cc1
inactive: [1] | [2] | [4] | [5]

c1ccc(CCCc2ccccn2)cc1
inactive: [1] | [2] | [4] | [5]

Nc1nc2c(ncn2CCC(CO)CO)c(=O)[nH]1
active: [1] 3.35 µM | [2] 5.96 µM
inactive: [4] | [5]

CCCC=O
inactive: [1] | [2] | [4] | [5]

CC(C)N1C(=O)c2ccccc2C1=O
inactive: [1] | [3] | [4] | [5]

OC/C=C/c1ccccc1
inactive: [4] | [5]

C=C(C)C(=O)NCCC[N+](C)(C)C
inactive: [2] | [3] | [4] | [5]

CCCCCCCCN(C)CCCCCCCC
inactive: [4] | [7] | [9] | [5] | [10]

Oc1ccc2c(c1)OC[C@@H](N1CCC(O)(c3ccc(F)cc3)CC1)[C@H]2O
inactive: [4] | [5]

CC(C)COC(=O)C(C)C
inactive: [2] | [4] | [5]

CC(C)(C)C(=O)/C=C/c1ccc(Cl)cc1
inactive: [1] | [4] | [5]

CC(=O)OC(C)(C)C
inactive: [3] | [4] | [5]

CCCCCCCCCCCl
inactive: [1] | [3] | [4] | [5]

NC1CCN(c2cccc(Cl)n2)CC1
inactive: [4] | [7] | [8] | [9] | [5] | [10]

CCCc1ccccc1O
inactive: [1] | [2] | [3] | [4] | [5]

Cc1ccc(N)cc1[N+](=O)[O-]
not listed: [1] | [6]
inactive: all other assays above

C1C2OC2C2C1C1CC2C2OC12 (stereo not drawn)
inactive: [2] | [3] | [4] | [5]

COc1ccc(COC=O)cc1
inactive: [3] | [4] | [5]

CC(C)[C@H](N)C(=O)OCCOCn1cnc2c(=O)[nH]c(N)nc21
inactive: [4] | [5]
active: [1] 11.9 µM | [3] 26.6 µM

C=C(C)C(=O)OCCC(C)OC(=O)C(=C)C (stereo not drawn)
inactive: [2] | [3] | [4] | [5]

OCCN1C[C@H](O)[C@@H](O)[C@H](O)[C@H]1CO
not listed: [1] | [6]
inactive: all other assays above

c1cc(CN2CCCCC2)cc(OCCCNc2nc3ccccc3s2)c1
inactive: [4] | [5]
active: [1] 13.3 µM | [2] 29.8 µM

CC(C)c1ccc2oc3nc(N)c(C(=O)O)cc3c(=O)c2c1
inactive: [1] | [4] | [7] | [5] | [10]
active: [9] 11.9 µM

CCN(CC)S(=O)(=O)c1ccc(C(=O)O)cc1
inactive: [1] | [2] | [3] | [4] | [5]

CCCC(=O)O[C@]1(C(=O)CCl)[C@@H](C)C[C@H]2[C@@H]3CCC4=CC(=O)C=C[C@]4(C)[C@@]3(F)C(=O)C[C@@]21C
active: [3] 13.3 µM | [7] 7.56 µM | [9] 0.006 µM
inactive: [4] | [10]

CC(C)(C)OC(=O)N1C[C@@H](F)C[C@H]1C(=O)O
inactive: [1] | [2] | [4] | [5]

CO[Si](OC)(OC)OC
inactive: [4] | [5]

COc1cc(C)cc(O)c1
inactive: [2] | [3] | [4] | [5]

C#CC(O)C(CC)CCCC (stereo not drawn)
not listed: [3] | [6]
inactive: all other assays above

CCCCCC[C@@H](CCC)C(=O)O
inactive: [1] | [2] | [3] | [4] | [5]

CCCCCCCCC=O
inactive: [1] | [3] | [4]

CCC(=O)Nc1cccc(N)c1
inactive: [1] | [3] | [4] | [5]

OC1OC[C@@H](O)[C@H](O)[C@H]1O (stereo partly drawn)
inactive: [1] | [3] | [4] | [5]

Cc1cc(C)cc(OCC2CNC(=O)O2)c1 (stereo not drawn)
inactive: [1] | [4] | [5]

O=C(O)c1ccc[n+]([O-])c1
not listed: [1] | [2] | [6]
inactive: all other assays above
